Data reported in PubChem BioAssay AID425 (Sanford-Burnham Center for Chemical Genomics, 2006).
Where “and” joins values, the source holds several entries; their conditions need not be identical. Identical values can stand only once. In all, about 110,000 compounds went through this assay and about 190 (0.17%) were called active. No stated cut-off is given here; in the data, active means inhibition above about 50%; inactive means the rest. This excerpt belongs to a sample that is enriched for actives. Results with a measured potency or affinity are listed apart. Some structures have more than one record in an assay (separate samples or runs), and their calls can disagree.

Target: Dual specificity protein phosphatase 6 (Rattus norvegicus) (UniProt Q64346)
Sequence (Q64346 whole entry, looked up): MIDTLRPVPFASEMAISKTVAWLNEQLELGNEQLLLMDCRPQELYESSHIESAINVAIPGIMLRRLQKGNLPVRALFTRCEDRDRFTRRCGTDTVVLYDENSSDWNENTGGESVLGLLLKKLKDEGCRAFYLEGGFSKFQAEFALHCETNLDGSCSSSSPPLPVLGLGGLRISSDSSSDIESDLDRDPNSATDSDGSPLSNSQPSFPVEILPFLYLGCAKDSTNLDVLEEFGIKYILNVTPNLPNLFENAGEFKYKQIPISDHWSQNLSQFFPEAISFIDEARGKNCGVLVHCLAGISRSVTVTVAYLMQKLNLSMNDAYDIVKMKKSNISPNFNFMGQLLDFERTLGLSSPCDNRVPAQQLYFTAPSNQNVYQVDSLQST
Experiment: inhibition of rat DUSP6 enzyme activity – biochemical, in vitro, primary screen (AID 425);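 further: plate controls were vehicle for no effect and reference inhibitor for full effect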
Conditions: recombinant MKP-3 phosphatase activity, fluorescence; at 20 µM; stronger effect = higher value

inhibition, inactive:
COc1ccc(C2CC(=O)C3=C(C2)Nc2ccccc2NC3c2cccs2)cc1 (centres undefined) 3.6%
COc1ccc2nc(SCC(=O)Nc3ccccc3)[nH]c2c1 -2.1%
CC(=O)N(C)c1ccc(NC(=S)Nc2ccccc2)cc1 2.9%
CCOc1ccc(N(CC(=O)NCc2ccccc2)S(C)(=O)=O)cc1 -13.8%
COc1ccc(S(=O)(=O)Nc2cccc([N+](=O)[O-])c2C)cc1 -0.4%
COc1ccc(/C=N/NC(=O)c2cc(-c3ccc(Cl)cc3)n[nH]2)cc1 3.6%
COc1cc(C(=O)O)c(-n2c(C)ccc2C)cc1OC 5%
Cc1ccc(S(=O)(=O)N=C2C=CC(=O)C=C2)c(C)c1 7.6%
O=C1NC(=O)/C(=C\c2ccccc2Cl)S1 -2.9%
Cc1ccc2nc(NC(=O)c3ccccc3)sc2c1 1.9%
O=C1/C(=C/c2ccc(O)c(O)c2)SC(=S)N1c1ccc(O)cc1 8.5%
CCOc1ccc(NC(=O)CSC(N)=O)cc1 -0.4%
N#CC1=C(N)N(c2ccccc2)C(c2ccco2)C1(C#N)C#N (centres undefined) -9.8%
COc1ccc2c(c1)c(=O)c(Br)c(C)n2Cc1ccccc1 -17.6%
Cc1ccc(OCC(=O)N(Cc2ccc(N(C)C)cc2)C2CCS(=O)(=O)C2)cc1 (centres undefined) -8.2%
COc1ccc(O)c(CN2CCN(Cc3ccccc3[N+](=O)[O-])CC2)c1 -3.5%
O=[N+]([O-])c1cccc2c1NC(c1ccc(F)cc1)C1CC=CC21 (centres undefined) -0.5%
CC(C)(C)C1=CC(=O)C=C(C(C)(C)C)C1=O 6.8%
Oc1ccccc1/C=N/Nc1cc(N2CCCCC2)nc(N2CCCCC2)n1 -0.5%
COc1ccc(S(=O)(=O)Nc2ccc(C)c(Cl)c2)cc1OC 3.1%
Cc1nonc1NC(=O)Nc1cccnc1 -4.7%
O=C(Nc1ccccc1Cl)c1cccc(F)c1 0.5%
COc1ccc(C2NC(=O)NC(C)=C2C(=O)Nc2ccccc2C)cc1OC (centres undefined) -0.4%
COc1cccc(N2C(=O)C(=Cc3ccc(OC)cc3OC)C(=O)NC2=S)c1 2.6%
COc1ccc(Cc2nnc(SCC(=O)N3CCN(c4ccccc4)CC3)o2)cc1 -9.3%
COc1ccc(/C=C2\SC(=O)N(CC(=O)Nc3ccc(C)cc3C)C2=O)cc1 -0.5%
CCOC(=O)c1c(C)n(C)c2ccc(OC(C)C(=O)OC)cc12 (centres undefined) -3.4%
O=C1NC(=O)N(c2ccccc2)C(=O)/C1=C\c1cccn1-c1cccc([N+](=O)[O-])c1 4.5%
COc1ccc(NC(=O)c2ccco2)cc1NC(=O)c1ccco1 0.7%
CC(=O)Nc1ccc(S(=O)(=O)NC(CC(=O)O)c2ccc(OC(C)C)cc2)cc1 (centres undefined) 7.9%
C=CCN1C(=O)/C(=C\c2cc3c(cc2Br)OCO3)SC1=S 0.3%
O=[N+]([O-])c1ccc(C=Nc2ccc(Oc3ccccc3)cc2)s1 0.3%
Cc1ccc(OCC(=O)N/N=C\c2ccc(-c3ccc([N+](=O)[O-])cc3)o2)cc1 -0.5%
O=C1NC(=S)N/C1=C/c1ccc(-c2cc([N+](=O)[O-])ccc2Cl)o1 36.3%
CC(=O)Nc1ccc(S(=O)(=O)NCC(C)NS(=O)(=O)c2ccc(NC(C)=O)cc2)cc1 (centres undefined) -11.4%
CCOc1ccc(N2C(=O)/C(=C/c3ccc(OCc4cccc(C(=O)O)c4)cc3)C(=O)NC2=S)cc1 -1.9%
CCSc1nc(-c2cccs2)nc2c1c(=O)n(C)c(=O)n2C -4.4%
Cc1ccc(C(=O)c2nocc2C(=O)c2cccs2)cc1 -9.8%
CN(C)c1ccc(NC(=S)Nc2ccccc2)cc1 0.8%
COc1ccc(Cn2c3nc4ccccc4nc3c3c(=O)n(Cc4ccco4)c(C)nc32)cc1 8.3%
COc1ccccc1/C=C/C=N/NC(=O)CSc1nc2ccccc2n1C 1.8%
Cc1cc(F)ccc1S(=O)(=O)Nc1c(C)n(C)n(-c2ccccc2)c1=O 6.3%
Cc1c(N2C(=O)c3cccc([N+](=O)[O-])c3C2=O)c(=O)n(-c2ccccc2)n1C 1.8%
CN1C(=O)NC(=O)/C(=C/c2ccc(-c3ccc(Cl)cc3)o2)C1=O 39.8%
Brc1cccc(CN2CCN(C3CCN(Cc4ccccc4)CC3)CC2)c1 3.4%
O=C(CSC(=S)N1CCOCC1)c1ccc([N+](=O)[O-])cc1 2.2%
CCn1c(SCC(=O)N/N=C/C=C/c2ccccc2)nc2ccccc21 1.5%
CCOCCOC(=O)c1ccc(NC(=O)/C=C/c2ccc(OC)c(Br)c2)cc1 2.5%
O=C(NCCCn1ccnc1)c1cnn2c(C(F)(F)F)cc(-c3ccc(Br)cc3)nc12 2.4%
CC(C)CSc1nc2c(c(=O)[nH]c(=O)n2C)n1CC(O)COc1cccc2ccccc12 (centres undefined) -2.5%
CCCC1=NN2C(=N)/C(=C/c3cc(OC)ccc3OC)C(=O)N=C2S1 1.4%
COc1ccc(N(Cc2cc3ccc(C)cc3[nH]c2=O)C(C)=O)cc1 -3.9%
Oc1ccccc1/C=N/Nc1cc(N2CCOCC2)nc(N2CCOCC2)n1 5.6%
O=C1C(=O)c2ccccc2C(Cl)=C1Cl 23%
O=C1NC(=Nc2ccc(Br)cc2)S/C1=C\c1ccccc1[N+](=O)[O-] 1.9%
CC(=O)Nc1ccc(C(=O)NCc2ccccn2)cc1 1.3%
Cc1c(C(=O)O)cccc1-n1c(C)ccc1C 25.2%
COC(=O)c1c(-c2ccccc2)csc1NC(=O)CCCC(=O)O 3.6%
O=S(=O)(NCc1ccc(F)cc1)c1ccc2ccccc2c1 0%
CC1=C(C(=O)Nc2ccccc2)C(c2cccc(I)c2)NC(=S)N1 (centres undefined) 4.4%
C/C(=N\OCC(=O)N=Nc1c(O)n(CN2CCN(C)CC2)c2ccccc12)c1cccs1 -0.1%
O=C(O)c1ccc(Cl)c(-c2ccc(/C=N\Nc3ccc([N+](=O)[O-])cn3)o2)c1 8.7%
O=C(O)COc1ccc(N2C(=O)c3c(Cl)c(Cl)c(Cl)c(Cl)c3C2=O)cc1 2.1%
Cc1ccccc1NC(=O)CCCN1C(=O)/C(=C/c2cccc3c2OCO3)SC1=S 4.3%
Cn1c(/C=C/c2ccc(Br)cc2)nc2ccccc2c1=O 0.8%
O=C1C(Cl)=C/C(=N\S(=O)(=O)c2ccc(Cl)cc2)C(Cl)=C1Cl -1%
O=C1c2ccccc2-c2onc3ccc(Cl)c1c23 13.1%
O=C(O)COc1ccc2c(=O)c(-c3ccc(Cl)cc3)coc2c1 2%
CC(=O)Nc1ccc(S(=O)(=O)Nc2cc(C)ccc2C)cc1 0.4%
O=C(CCCC(=O)OCC(F)(F)C(F)F)Nc1ccc(F)cc1F -2.5%
Cc1ccc(-c2ccccc2)n1-c1ccccc1C(=O)O 5%
O=C(O)c1ccc(NC2=C(N3CCCCC3)C(=O)c3ccccc3C2=O)cc1 1.7%
Cc1ccc(-c2nc(NC(=O)CSc3nnc(C)s3)ns2)cc1 6.1%
O=c1/c(=C/c2ccc(-c3ccccc3[N+](=O)[O-])o2)sc2nc3cc(Br)cnc3n12 0.3%
CCNc1ccc2noc3c2c1C(=O)c1ccccc1-3 4.2%
COc1cccc2c(Cl)cc(C)nc12 -2.4%
Cc1ccc(-n2ncc(C(=O)N3CCc4ccccc4C3)c2NC(=O)c2ccco2)cc1C -7.8%
Cn1c(/C=C/c2cccnc2)nc2ccccc2c1=O -2.3%
CCOc1ccc2nc(SC3CC(=O)N(c4ccccc4C)C3=O)sc2c1 (centres undefined) 0.7%
O=C(Nc1cccc(NC(=O)c2cccnc2)c1)c1cccnc1 5.6%
CCOc1cccc(/C=N\NC(=O)Cc2cccn2C)c1O 2.2%
CCOc1ccc2nc(Nc3nc(O)c(C)c(=O)[nH]3)nc(C)c2c1 0.7%
Oc1ccc(/C=N/N=C/c2ccc(O)c(O)c2)cc1O 1.8%
COC(=O)c1c(N=CN(C)C)c(C#N)c(C)n1-c1ccccc1 4.3%
Cc1ccccc1OCC(=O)Nc1cccc(NC(=O)c2ccccc2Cl)c1 -2.5%
CCCCCC1NC(=O)NC1CCCCCC(=O)O (centres undefined) -4.9%

inhibition, 85.4% (active) and -2.3% (inactive):
Cc1ccc(C)n1Cc1ccc(C(=O)O)cc1

inhibition, active:
O=C1NC(=S)N/C1=C\c1ccc(-c2cc([N+](=O)[O-])ccc2Br)o1 50%
O=C1C=CC(=NS(=O)(=O)c2ccccc2)c2ccccc21 68.4%
Cc1cc2n(n1)SC(Nc1ccccc1)N2 (centres undefined) 61.5%
O=C(O)c1ccccc1-c1ccc(/C=c2\sc3nc4cc(Br)cnc4n3c2=O)o1 52.1%
O=C(O)C1Nc2ccc([N+](=O)[O-])cc2C2C=CCC12 (centres undefined) 63.7%
CC(=O)NC1=C(Cl)C(=O)c2ccccc2C1=O 106%
O=C(O)C1Nc2c(cccc2[N+](=O)[O-])C2C=CCC12 (centres undefined) 79%
O=C(O)c1cc(-c2ccc(/C=C3/Sc4ccccc4C3=O)o2)ccc1O 84.4%
CCn1cc(C(=O)NC2CCC(C)CC2)c(=O)c2cc(S(=O)(=O)N3CCCCC3)ccc21 (centres undefined) 56.1%
CCc1ccc(N2C(=O)/C(=C/c3ccc(I)o3)C(=O)NC2=S)cc1 104%
O=C(c1ccccc1)c1ccc(N=Cc2ccc([N+](=O)[O-])s2)cc1 62.2%
Cn1cccc1/C=C1/C(=O)NC(=S)N(c2cccc(Cl)c2)C1=O 60.6%
